From PubChem BioAssay AID463173 (ICCB-Longwood Screening Facility, Harvard Medical School, 2010)
Out of some 52,000 compounds screened, about 4,300 (8.3%) were called active. The entries come from a sample that favours actives as a whole. Values without a mark were called inactive. Rule as the data show it: active = survival mostly below about 52% (no sharp cut-off); inactive = mostly above about 56%.

system: DeltatarO mutant; assay: S. aureus survival, RN4220 and DeltatarO strains – OD600, teichoic acid synthesis inhibitors, primary screen (AID 463173); details: S. aureus RN4220 wild type/DeltatarO growth, OD600, 18 h, hits give low values, screened at 18.75 µg/mL (by protocol)

Structure (SMILES)	survival
Cc1c(C(=O)NCc2cccc(Cl)c2)sc2ncnc(N(C)C3CCCCC3)c12	101%
CCc1ccccc1NC(=O)c1nnn(-c2ccc(F)cc2)c1C	74%
CCCn1c(COc2cccc(C)c2)nc2ccccc21	12% (active)
COc1ccc(NC(=O)CSc2nc(-c3cccs3)cc(C(F)(F)F)n2)c(OC)c1	57%
COC(=O)c1csc(N)n1	95%
CCOC(=O)c1ccc(NC(=O)c2cccc3c(=O)c4c([nH]c23)CCCC4)cc1	60%
CCN1CCN(CCCNC(=O)c2cnn(-c3ccc(OC)cc3)c2C2CCN(C(=O)OC(C)(C)C)CC2)CC1	95%
O=C(Nc1cccc(F)c1)C1CCN(S(=O)(=O)c2cccc3nsnc23)CC1	83%
O=C(NCC(c1cccnc1)N1CCN(c2ccccc2F)CC1)c1ccc(F)cc1 (stereo not drawn)	92%
Cc1ccc(C)c(N2CCN(C(=O)Cn3cnc4nc5c(cc4c3=O)CCCC5)CC2)c1	87%
CC1CCCCN1C(=O)c1cc(-c2ccccc2)on1 (stereo not drawn)	88%
CCCCCS(=O)(=O)c1oc(-c2cccs2)nc1S(=O)(=O)c1ccc(C)cc1	3% (active)
CCCCn1cnc2cc(NC(=O)c3cc(OC)c(OC)c(OC)c3)ccc21	66%
N#C/C(=C/c1ccc(N2CCCCC2)o1)C(=O)NCCc1c[nH]c2ccccc12	76%
COc1ccc(NC(=O)CCSc2nc(-c3ccc(OC)cc3)cc(C(F)(F)F)n2)cc1	70%
CN(C)C(=O)c1ccc(S(=O)(=O)NCc2ccccc2Cl)s1	94%
CCS(=O)(=O)N1CCN(Cc2ccccc2)CC1	72%
Cc1ccc(CCNC(=O)Cn2ncc3c([nH]c4ccccc43)c2=O)cc1	102%
Cc1cc(NC(=O)CCc2nc3cccnc3n2Cc2cccs2)ccc1Br	50%
O=C(COCc1cc(-c2cccs2)on1)Nc1cccc(O)c1	0% (active)
Cc1ccc(C)c(N2CCN(C(=O)c3ccc4c(Cl)c5c(nc4c3)CCCC5)CC2)c1	98%
CCCN1CC=C2C(C1)C(c1ccc(C(=O)OC)cc1)C(C#N)=C(N)C2(C#N)C#N (stereo not drawn)	51% (active)
Cn1c2ccccc2c2c(C(=O)N3CCN(c4ccc(F)cc4)CC3)cn(C3CCCCC3)c(=O)c21	132%
